Compounds without any hit were thinned out: in the full panel of roughly 83,000, 20% have a hit.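 Activity criterion: percent growth below 10, measured after cells in 96-well plates were exposed to a single compound concentration for 48 hours.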 Values without a mark were called inactive. Activity calls are given as the source filed them.
Legend:
Assay in all cases: NCI-60 one-dose screen, 48 h (100 = growth as untreated, 0 = no growth, -100 = all killed)
Conditions in all cases: 10 µM unless noted
[1] = system: OVCAR-8 ovarian
[2] = system: OVCAR-5 ovarian
[3] = system: OVCAR-4 ovarian
[4] = system: SK-OV-3 ovarian
[5] = system: IGROV1 ovarian
[6] = system: OVCAR-3 ovarian
[7] = system: HS 578T breast
[8] = system: NCI/ADR-RES ovarian
[9] = system: T-47D breast

Structure (SMILES)	growth [1] [%]	growth [2] [%]	growth [3] [%]	growth [4] [%]	growth [5]	growth [6] [%]	growth [7] [%]	growth [8] [%]	growth [9]
COc1ccc(C(=O)/C=C/c2ccc(Oc3nc(NCCO)nc(N4CCOCC4)n3)c(OC)c2)cc1	69.6	99.9	81.8	108	78.6%	101	78.1	82.9	94.1%
CCOC(=O)c1c(Nc2ccccc2)nn2c(N)c(C#N)c(-c3ccc(F)cc3)nc12	97.4	108	87	93.2	93.1%	110	79.6	97.4	64.6%
CCOC(=O)c1c(NC(=O)c2cccc(C(F)(F)F)c2)sc2cc(O)ccc12	105	98.4	104	–	75.7%	98.6	88.1	–	64%
CCN1CCN(S(=O)(=O)c2oc(-c3ccc(Cl)cc3)nc2C#N)CC1	85	94.8	105	129	7.89% (active)	41.8	105	96	7.45% (active)
O=C(Oc1ccc2ccc(=O)oc2c1)c1ccc(Cl)cc1	105	110	119	109	104%	118	103	101	105%
N[C@@H](Cc1cn(-c2c3ccccc3nc3ccccc23)nn1)C(=O)O	103	99.2	101	87.7	97.5%	–	99.8	105	96.2%
